From PubChem BioAssay (EPA / NIEHS) come the findings set out here.

Inconclusive results are not listed. Activity calls are given as the source filed them. How the source made its calls: active means hit-call score of the fitted dose curve at least 0.9, where 1 is the maximum; inconclusive means response in the unintended direction; inactive means score below 0.9.

The target in assay [1] is human Protein Tyrosine Phosphatase Non-receptor Type 4 (PTPN4), PTPN4 (gene 5775) (UniProt P29074). The assay is described as follows: NVS_ENZ_hPTPN4: NovaScreen (NVS) Enzymatic Assay for human Protein Tyrosine Phosphatase Non-receptor Type 4 (PTPN4) (AID 2283208). A digest of the protocol: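 Cell-free assay of PTPN4 expressed in Sf9 cells, using a fluorescent substrate with product separated by mobility shift; read 1.33 h after dosing. Single-point screen at 25 uM, then concentration-response up to 50 uM. Loss of signal relative to DMSO.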

Assay [2] concerns the target human Protein Tyrosine Phosphatase Non-receptor Type 9 (PTPN9), PTPN9 (gene 5780) (UniProt P43378). The assay is described as follows: NVS_ENZ_hPTPN9: NovaScreen (NVS) Enzymatic Assay for human Protein Tyrosine Phosphatase Non-receptor Type 9 (PTPN9) (AID 2283209). A digest of the protocol: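 Sf9-expressed enzyme in a cell-free assay, fluorescence read 1.33 h after dosing with mobility-shift separation of substrate and product. Tested at 25 uM in duplicate, then up to 50 uM; signal loss versus DMSO.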

The target in assay [3] is Tyrosine-protein phosphatase non-receptor type 12 (Homo sapiens) (UniProt Q05209). The assay is described as follows: NVS_ENZ_hPTPN12: NovaScreen (NVS) Enzymatic Assay for human Protein Tyrosine Phosphatase Non-receptor Type 12 (PTPN12) (AID 2283204). A digest of the protocol:
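Single-concentration duplicates (25 uM) preceded singleton concentration-response up to 50 uM for chemicals passing threshold. Cell-free recombinant PTPN12 activity was read 1.33 h after dosing via fluorescence after mobility-shift separation; loss of signal versus DMSO.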

In assay [4] the target is PPP2CA (gene 5515) (UniProt P67775). The assay is described as follows: NVS_ENZ_hPPP2CA: NovaScreen (NVS) Enzymatic Assay for human Protein Phosphatase 2 Aatalytic subunit Alpha (PPP2CA) (AID 2283199). A digest of the protocol:
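Recombinant human PPP2CA with fluorescent substrate; product separated from substrate by electrophoretic mobility shift, read 1.33 h after dosing. Duplicate single-point at 25 uM, then singleton concentration-response up to 50 uM; loss of signal versus DMSO.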

PPP2CA (gene 5515), sequence (P67775 whole entry, looked up): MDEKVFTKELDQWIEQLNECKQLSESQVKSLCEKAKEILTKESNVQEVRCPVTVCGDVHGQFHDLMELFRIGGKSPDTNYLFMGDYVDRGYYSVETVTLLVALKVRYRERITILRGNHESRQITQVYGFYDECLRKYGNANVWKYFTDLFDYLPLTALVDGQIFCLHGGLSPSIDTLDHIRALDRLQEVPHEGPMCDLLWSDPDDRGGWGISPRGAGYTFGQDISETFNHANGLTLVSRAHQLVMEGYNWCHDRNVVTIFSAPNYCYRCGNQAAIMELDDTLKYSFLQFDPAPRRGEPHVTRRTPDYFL
human Protein Tyrosine Phosphatase Non-receptor Type 9 (PTPN9), PTPN9 (gene 5780), sequence (P43378 whole entry, looked up): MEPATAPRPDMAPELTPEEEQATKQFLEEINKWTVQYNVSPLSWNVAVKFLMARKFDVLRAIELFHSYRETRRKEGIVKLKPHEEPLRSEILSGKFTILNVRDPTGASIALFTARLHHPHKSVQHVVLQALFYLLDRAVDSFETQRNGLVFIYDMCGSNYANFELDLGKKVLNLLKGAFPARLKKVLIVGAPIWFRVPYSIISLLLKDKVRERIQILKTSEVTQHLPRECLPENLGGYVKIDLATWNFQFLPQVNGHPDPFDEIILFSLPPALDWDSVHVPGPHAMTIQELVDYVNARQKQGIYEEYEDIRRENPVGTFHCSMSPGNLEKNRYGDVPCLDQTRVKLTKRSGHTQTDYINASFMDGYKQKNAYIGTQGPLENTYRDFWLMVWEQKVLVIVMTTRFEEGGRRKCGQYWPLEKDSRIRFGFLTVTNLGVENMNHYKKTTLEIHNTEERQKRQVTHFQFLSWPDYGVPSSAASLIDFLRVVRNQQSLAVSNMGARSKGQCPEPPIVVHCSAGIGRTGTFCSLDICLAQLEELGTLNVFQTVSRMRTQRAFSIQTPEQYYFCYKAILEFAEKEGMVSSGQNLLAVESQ
Tyrosine-protein phosphatase non-receptor type 12 (Homo sapiens), sequence (Q05209 whole entry, looked up): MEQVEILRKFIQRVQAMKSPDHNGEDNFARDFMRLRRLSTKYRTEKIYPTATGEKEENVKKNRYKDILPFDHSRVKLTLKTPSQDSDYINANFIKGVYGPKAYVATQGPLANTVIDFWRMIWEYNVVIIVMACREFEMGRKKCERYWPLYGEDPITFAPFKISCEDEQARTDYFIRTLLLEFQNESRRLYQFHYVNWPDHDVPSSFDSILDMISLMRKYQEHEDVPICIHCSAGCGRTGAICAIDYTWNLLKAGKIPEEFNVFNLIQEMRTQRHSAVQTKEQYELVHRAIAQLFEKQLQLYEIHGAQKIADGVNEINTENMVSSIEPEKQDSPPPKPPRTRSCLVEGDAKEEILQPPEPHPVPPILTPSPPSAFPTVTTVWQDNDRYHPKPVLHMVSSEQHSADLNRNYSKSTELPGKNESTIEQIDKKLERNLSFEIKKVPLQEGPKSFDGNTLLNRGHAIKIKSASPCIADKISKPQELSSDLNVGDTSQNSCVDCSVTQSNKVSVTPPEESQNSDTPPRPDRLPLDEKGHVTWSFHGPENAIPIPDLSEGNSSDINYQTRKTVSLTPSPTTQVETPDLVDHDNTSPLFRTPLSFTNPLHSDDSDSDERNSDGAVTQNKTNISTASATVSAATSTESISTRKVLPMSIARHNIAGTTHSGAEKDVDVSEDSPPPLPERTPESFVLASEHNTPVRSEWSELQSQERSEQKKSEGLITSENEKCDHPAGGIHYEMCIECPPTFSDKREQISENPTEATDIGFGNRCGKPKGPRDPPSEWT
human Protein Tyrosine Phosphatase Non-receptor Type 4 (PTPN4), PTPN4 (gene 5775), sequence (P29074 whole entry, looked up): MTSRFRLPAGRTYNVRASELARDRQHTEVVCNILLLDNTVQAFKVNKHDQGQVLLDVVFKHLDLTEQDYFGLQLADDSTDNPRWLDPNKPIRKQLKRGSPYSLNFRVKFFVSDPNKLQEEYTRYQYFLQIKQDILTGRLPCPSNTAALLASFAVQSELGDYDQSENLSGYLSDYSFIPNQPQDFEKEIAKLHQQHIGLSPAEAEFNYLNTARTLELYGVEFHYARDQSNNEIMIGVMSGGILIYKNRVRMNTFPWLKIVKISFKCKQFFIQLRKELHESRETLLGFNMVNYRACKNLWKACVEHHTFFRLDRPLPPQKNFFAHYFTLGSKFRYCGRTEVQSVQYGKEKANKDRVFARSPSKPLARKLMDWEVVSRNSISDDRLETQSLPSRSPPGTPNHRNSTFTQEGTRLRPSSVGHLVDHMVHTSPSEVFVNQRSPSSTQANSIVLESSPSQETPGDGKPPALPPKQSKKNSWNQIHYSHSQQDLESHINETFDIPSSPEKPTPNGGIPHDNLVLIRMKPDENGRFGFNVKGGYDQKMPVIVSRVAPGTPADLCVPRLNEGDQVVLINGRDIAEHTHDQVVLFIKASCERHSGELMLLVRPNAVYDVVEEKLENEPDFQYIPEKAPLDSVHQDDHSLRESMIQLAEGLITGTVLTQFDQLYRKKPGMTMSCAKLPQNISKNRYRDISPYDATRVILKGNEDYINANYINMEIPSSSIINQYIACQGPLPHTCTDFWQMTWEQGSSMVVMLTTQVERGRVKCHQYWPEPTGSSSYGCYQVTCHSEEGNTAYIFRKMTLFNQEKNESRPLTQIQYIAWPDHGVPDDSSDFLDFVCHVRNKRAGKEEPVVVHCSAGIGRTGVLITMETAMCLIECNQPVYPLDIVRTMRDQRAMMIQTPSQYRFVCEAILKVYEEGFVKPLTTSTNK

In the case of `N#CSCSC#N`, the result in assay [1] and in assay [2] was inactive.
For `COc1cc(OC)nc(Sc2cccc(Cl)c2C(=O)O)n1`, in assay [3], the call was inactive.
Consider `CCOP(=S)(Oc1cnc(C(C)(C)C)nc1)OC(C)C` (centres undefined), for which, in assay [4], the call was inactive.
